# Where “and” joins values, the source holds several entries; their conditions need not be identical. Identical values can stand only once. Inconclusive results are not listed. Where a call stands in place of a potency, no number is given. A number with no mark means an inactive call. Calls of active or inactive are those of the source. Unless noted, calls come from the whole dose curve; as a rule, active = well fitted curve in the direction sought with a large enough effect; inconclusive = small, poorly fitted or top-dose-only effect, or another doubt; inactive = no such curve, though single readings can be large; an effect the other way counts as inactive or inconclusive.
# Columns and labels:
# [1] = target: Cytochrome P450 2C9 (Homo sapiens) (UniProt P11712); test: Cytochrome P450 family 2 subfamily C member 9 (CYP2C9) small molecule antagonists: luciferase biochemical (cell-free) qHTS assay (AID 1645842; active = well fitted curve in the direction sought with a large enough effect in the repeat runs; an effect the other way counts as inactive or inconclusive; note: nearly all actives have a fitted effect of over 55% in size; note: potency is the fitted concentration of half-maximal effect); conditions: P450-Glo CYP2C9 enzyme assay, luciferin luminescence; series mostly up to 57.4 µM
# Sequence of Cytochrome P450 2C9 (Homo sapiens) (P11712 whole entry, looked up): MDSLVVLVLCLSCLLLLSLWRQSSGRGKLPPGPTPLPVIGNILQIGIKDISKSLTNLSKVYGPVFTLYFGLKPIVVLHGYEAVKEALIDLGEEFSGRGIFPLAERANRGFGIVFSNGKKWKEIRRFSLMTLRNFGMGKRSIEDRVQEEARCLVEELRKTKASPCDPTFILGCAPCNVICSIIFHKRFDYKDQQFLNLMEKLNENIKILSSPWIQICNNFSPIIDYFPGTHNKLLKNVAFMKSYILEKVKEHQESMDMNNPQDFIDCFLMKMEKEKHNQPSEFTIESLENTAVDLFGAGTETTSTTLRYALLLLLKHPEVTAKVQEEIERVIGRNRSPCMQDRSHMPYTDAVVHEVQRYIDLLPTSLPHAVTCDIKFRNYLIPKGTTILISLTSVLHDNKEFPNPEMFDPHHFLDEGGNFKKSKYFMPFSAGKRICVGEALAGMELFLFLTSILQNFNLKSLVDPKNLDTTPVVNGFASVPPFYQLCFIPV
# Outline: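 Luminescence, after 20 min with luciferin detection reagent, reflected CYP2C9 turnover during a 1 h NADPH-driven reaction at 37C. Enzyme-substrate mix contained 0.4% bovine serum albumin and was preincubated with compound 10 min at room temperature.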
# [2] = target: Rap guanine nucleotide exchange factor 3 (Homo sapiens) (UniProt O95398); test: Confirmatory qHTS for agonist of cAMP-regulated guanine nucleotide exchange factor 3 (EPAC1) (AID 1645881); conditions: EPAC1 Rap1B BODIPY-GDP exchange fluorescence, 100% = cAMP control response; series mostly up to 154 µM;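 note: EPAC1 catalysed release of BODIPY-GDP from Rap1B seen as fluorescence loss; nearly all actives have a fitted effect of over 75% in size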
# Sequence of Rap guanine nucleotide exchange factor 3 (Homo sapiens) (O95398 whole entry, looked up): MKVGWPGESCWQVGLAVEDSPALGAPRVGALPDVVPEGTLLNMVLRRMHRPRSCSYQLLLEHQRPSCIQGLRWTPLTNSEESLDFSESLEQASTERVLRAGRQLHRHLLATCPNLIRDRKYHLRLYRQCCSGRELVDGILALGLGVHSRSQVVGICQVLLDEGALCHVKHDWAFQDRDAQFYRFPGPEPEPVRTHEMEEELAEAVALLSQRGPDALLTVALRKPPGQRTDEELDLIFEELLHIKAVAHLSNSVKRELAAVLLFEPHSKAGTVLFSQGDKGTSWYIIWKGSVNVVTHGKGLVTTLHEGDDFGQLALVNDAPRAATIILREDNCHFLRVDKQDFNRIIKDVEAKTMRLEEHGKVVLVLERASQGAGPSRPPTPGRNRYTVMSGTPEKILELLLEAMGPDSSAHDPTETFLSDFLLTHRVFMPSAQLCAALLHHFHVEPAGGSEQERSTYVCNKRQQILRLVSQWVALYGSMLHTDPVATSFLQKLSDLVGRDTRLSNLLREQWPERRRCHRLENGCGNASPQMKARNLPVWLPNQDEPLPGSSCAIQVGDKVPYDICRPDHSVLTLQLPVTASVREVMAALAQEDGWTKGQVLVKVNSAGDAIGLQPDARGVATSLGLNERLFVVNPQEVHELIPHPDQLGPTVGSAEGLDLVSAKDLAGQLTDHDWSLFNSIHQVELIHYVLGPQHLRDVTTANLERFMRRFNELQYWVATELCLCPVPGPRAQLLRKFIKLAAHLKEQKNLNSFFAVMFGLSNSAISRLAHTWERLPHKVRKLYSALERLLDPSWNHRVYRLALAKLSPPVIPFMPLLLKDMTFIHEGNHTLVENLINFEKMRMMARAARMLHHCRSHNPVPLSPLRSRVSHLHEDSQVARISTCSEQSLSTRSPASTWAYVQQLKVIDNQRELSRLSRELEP
# [3] = target: Rap guanine nucleotide exchange factor 4 (Homo sapiens) (UniProt Q8WZA2); test: Confirmatory qHTS for agonist of cAMP-regulated guanine nucleotide exchange factor 4 (EPAC2) (AID 1645884); conditions: EPAC2 GEF activity, Rap1B-BODIPY-GDP fluorescence, percent relative to cAMP agonist control; series mostly up to 154 µM;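 note: nucleotide exchange releases bodipy-GDP from Rap1 and this lowers its fluorescence; nearly all actives have a fitted effect of over 65% in size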
# Sequence of Rap guanine nucleotide exchange factor 4 (Homo sapiens) (Q8WZA2 whole entry, looked up): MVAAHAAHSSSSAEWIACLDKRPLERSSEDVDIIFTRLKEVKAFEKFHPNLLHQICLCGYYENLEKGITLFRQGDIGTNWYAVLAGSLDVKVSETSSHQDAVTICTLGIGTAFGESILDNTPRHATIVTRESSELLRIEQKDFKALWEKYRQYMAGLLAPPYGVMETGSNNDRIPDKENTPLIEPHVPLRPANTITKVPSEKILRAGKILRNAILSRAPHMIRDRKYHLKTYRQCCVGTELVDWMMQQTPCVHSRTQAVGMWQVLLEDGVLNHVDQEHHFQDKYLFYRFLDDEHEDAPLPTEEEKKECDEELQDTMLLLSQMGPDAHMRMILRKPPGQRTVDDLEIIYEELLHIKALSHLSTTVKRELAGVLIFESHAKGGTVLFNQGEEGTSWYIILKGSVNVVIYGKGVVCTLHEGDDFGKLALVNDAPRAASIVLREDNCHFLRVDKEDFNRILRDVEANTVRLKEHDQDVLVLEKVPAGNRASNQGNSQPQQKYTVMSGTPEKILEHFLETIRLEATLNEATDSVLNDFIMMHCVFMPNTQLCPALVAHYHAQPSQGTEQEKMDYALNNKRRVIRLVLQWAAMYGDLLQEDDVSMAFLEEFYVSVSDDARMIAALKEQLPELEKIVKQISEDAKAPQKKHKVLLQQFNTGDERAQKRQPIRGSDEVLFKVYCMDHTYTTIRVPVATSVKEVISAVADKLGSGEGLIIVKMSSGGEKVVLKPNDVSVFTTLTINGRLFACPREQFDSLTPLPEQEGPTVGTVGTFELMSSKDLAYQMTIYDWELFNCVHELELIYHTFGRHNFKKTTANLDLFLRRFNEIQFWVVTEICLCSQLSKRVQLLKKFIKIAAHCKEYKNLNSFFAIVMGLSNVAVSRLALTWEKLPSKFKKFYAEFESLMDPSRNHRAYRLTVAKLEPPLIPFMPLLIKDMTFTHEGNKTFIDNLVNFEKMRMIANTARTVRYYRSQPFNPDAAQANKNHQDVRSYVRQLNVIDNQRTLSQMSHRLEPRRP
# [4] = target: Cytochrome P450 2D6 (Homo sapiens) (UniProt P10635); test: Cytochrome P450 family 2 subfamily D member 6 (CYP2D6) small molecule antagonists: luciferase biochemical (cell-free) qHTS assay (AID 1645840; active = well fitted curve in the direction sought with a large enough effect in the repeat runs; an effect the other way counts as inactive or inconclusive; note: nearly all actives have a fitted effect of over 55% in size; note: potency is the fitted concentration of half-maximal effect); conditions: P450-Glo CYP2D6 enzyme, luciferin luminescence, 1 h; series mostly up to 57.4 µM
# Sequence of Cytochrome P450 2D6 (Homo sapiens) (P10635 whole entry, looked up): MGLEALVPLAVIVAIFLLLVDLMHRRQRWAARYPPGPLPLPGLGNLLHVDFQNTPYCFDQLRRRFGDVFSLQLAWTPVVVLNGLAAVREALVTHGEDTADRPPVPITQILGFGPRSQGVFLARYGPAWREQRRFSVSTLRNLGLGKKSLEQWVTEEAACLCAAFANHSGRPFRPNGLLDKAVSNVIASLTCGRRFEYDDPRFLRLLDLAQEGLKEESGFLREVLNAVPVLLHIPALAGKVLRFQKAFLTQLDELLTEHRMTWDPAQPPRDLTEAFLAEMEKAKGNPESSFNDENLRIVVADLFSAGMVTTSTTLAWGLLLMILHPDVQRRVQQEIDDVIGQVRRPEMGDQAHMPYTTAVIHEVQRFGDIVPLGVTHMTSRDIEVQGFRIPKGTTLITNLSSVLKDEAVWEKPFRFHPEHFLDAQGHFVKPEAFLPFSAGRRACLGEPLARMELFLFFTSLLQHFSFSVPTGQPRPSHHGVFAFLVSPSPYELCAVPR
# Outline: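 P450-Glo luminescent screen: recombinant CYP2D6 enzyme–proluciferin substrate mix preincubated with compound 10 min at room temperature, then NADPH regeneration added for 1 h at room temperature. Detection reagent added for 20 min; luciferin light read as relative luminescence units.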
# [5] = Primary qHTS for inhibitors of nuclear receptor binding SET domain protein 2 (NSD2) in an isogenic RCH-ACV NSD2 p.E1099K mutant (9B) (AID 1645876); conditions: RCH-ACV NSD2 E1099K (9B) viability, CellTiter-Glo, 72 h; series mostly up to 44.9 µM; note: nearly all actives have a fitted effect of over 70% in size; note: potency is the fitted concentration of half-maximal effect
# [6] = Primary qHTS for inhibitors of nuclear receptor binding SET domain protein 2 (NSD2) in an RCH-ACV wild type WT cells (2C) (AID 1645877); conditions: RCH-ACV (leukaemia line) NSD2 WT (2C) viability, CellTiter-Glo, 72 h; series mostly up to 44.9 µM; note: nearly all actives have a fitted effect of over 70% in size; note: potency is the fitted concentration of half-maximal effect
# [7] = NCATS anti-infectives library activity on HEK293 viability as a counter-qHTS vs the C. elegans viability qHTS (AID 1745854); conditions: HEK293 viability counter-screen; series mostly up to 41.8 µM;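 note: HEK293 cells exposed to compounds for 24 hr before the viability read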
# Outline: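 Cytotoxicity in human HEK293 cells is measured by ATP-dependent CellTiter-Glo luminescence following a 24 hr incubation with titrated library compounds at 37C. Top final concentration is 41.7 uM.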
# [8] = target: Rap guanine nucleotide exchange factor 3 (Homo sapiens) (UniProt O95398); test: Confirmatory qHTS for antagonist of cAMP-regulated guanine nucleotide exchange factor 3 (EPAC1) (AID 1645880); conditions: EPAC1 Rap1B-BODIPY-GDP exchange, fluorescence; series mostly up to 115 µM; note: nearly all actives have a fitted effect of over 55% in size
# Outline: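 Nucleotide exchange uses 100 nM EPAC1, 250 nM RAP1B-BODIPY-GDP and 50 uM GDP, with compounds in a concentration-titration series. After 5 min at room temperature, fluorescence (480 nm ex/540 nm em) is read every 5 min for 30 min. Data are normalized to control ATA and DMSO.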
# [9] = target: Rap guanine nucleotide exchange factor 4 (Homo sapiens) (UniProt Q8WZA2); test: Confirmatory qHTS for antagonist of cAMP-regulated guanine nucleotide exchange factor 4 (EPAC2) (AID 1645885); conditions: EPAC2 Rap1B-BODIPY-GDP exchange fluorescence, biochemical; series mostly up to 114 µM; note: nearly all actives have a fitted effect of over 25% in size
# [10] = Viability counterscreen for antagonist of constitutive androstane receptor (CAR) against the NCATS DSHEA and TCM libraries (AID 1794837); conditions: CAR reporter cell line viability counterscreen, qHTS; series mostly up to 40 µM;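 note: compound exposure lasted 24 h before viability reading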
# Outline: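 Cell viability, CellTiter-Fluor, Ex/Em 405/540 nm, 1 h at 37C. HepG2-CYP2B6-hCAR, 2,500 cells/well; cpds + CITCO 48 uM final (antagonist mode), 24 h, 37C/5% CO2.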
# Papain (Carica papaya) = Papain (Carica papaya) (UniProt P00784); test: Primary qHTS assay for inhibitors of the protease papain (AID 1645873); conditions: papain Z-FR-AMC cleavage, AMC fluorescence; series mostly up to 49.8 µM;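 note: papain turnover of Z-FR-AMC read as the AMC fluorescence gain over 10 min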
# Sequence of Papain (Carica papaya) (P00784 whole entry, looked up): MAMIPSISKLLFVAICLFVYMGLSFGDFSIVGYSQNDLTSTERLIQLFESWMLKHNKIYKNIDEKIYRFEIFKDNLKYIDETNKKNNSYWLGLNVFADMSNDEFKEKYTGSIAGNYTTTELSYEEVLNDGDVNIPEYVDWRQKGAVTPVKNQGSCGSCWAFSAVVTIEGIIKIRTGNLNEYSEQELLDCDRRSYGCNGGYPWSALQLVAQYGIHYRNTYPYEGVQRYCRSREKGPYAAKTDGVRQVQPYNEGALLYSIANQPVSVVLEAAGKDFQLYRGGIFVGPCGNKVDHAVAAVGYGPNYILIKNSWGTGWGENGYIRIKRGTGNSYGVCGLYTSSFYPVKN
# [11] = target: Rap guanine nucleotide exchange factor 3 (Homo sapiens) (UniProt O95398); test: Counterscreen qHTS for antagonist of cAMP-regulated guanine nucleotide exchange factor 3 (EPAC1) (AID 1645888); conditions: Rap1B-BODIPY-GDP nucleotide exchange, fluorescence; series mostly up to 30.8 µM;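 note: fluorescence loss as bound BODIPY-GDP is released from Rap1B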
# Outline: (§1)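 Measured: fluorescence of BODIPY-GDP bound to Rap1B, which falls as exchange proceeds. Conditions include 50 uM competing GDP, 5 and 30 min reads, and a later cAMP challenge for antagonist detection.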
# [12] = target: Rap guanine nucleotide exchange factor 3 (Homo sapiens) (UniProt O95398); test: Counterscreen qHTS for agonist of cAMP-regulated guanine nucleotide exchange factor 3 (EPAC1) (AID 1645889); conditions: EPAC1 Rap1B-BODIPY-GDP exchange, fluorescence; series mostly up to 30.8 µM; note: nearly all actives have a fitted effect of over 40% in size
# Outline: as §1
# [13] = NCATS anti-infectives library activity on the primary C. elegans qHTS viability assay (AID 1745855; calls by dose curve); conditions: C. elegans worm area imaging, day 7; series mostly up to 41.8 µM
# Outline: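 Viability is taken from GFP fluorescence of PE254-GFP-FLuc C. elegans imaged by laser cytometry over 7 days. Ten L1 worms per well grow at 21 °C on TOP10 E. coli capsules with titrated compound; levamisole marks toxicity.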
smiles,measurement,setting,value
O=C(O)c1cc(N=Nc2ccc(O)c(C(=O)O)c2)ccc1O,Potency,[1],10.7 µM (active)
same,outcome,[2],inactive
same,outcome,[3],inactive
C=C1[C@H](CO)[C@@H](O)C[C@@H]1n1cnc2c(=O)[nH]c(N)nc21,Potency,[4],inactive
same,Potency,[1],inactive
same,Potency,[5],inactive
same,Potency,[6],inactive
same,outcome,[7],inactive
C[C@]12CC[C@@H]3c4ccc(OC(=O)c5ccccc5)cc4CC[C@H]3[C@@H]1CC[C@@H]2O,Potency,[4],inactive
same,Potency,[6],inactive
CCCCC(=O)O[C@H]1CC[C@H]2[C@@H]3CCc4cc(O)ccc4[C@H]3CC[C@]12C,Potency,[4],inactive
same,Potency,[1],19 µM (active)
same,outcome,[8],inactive
same,outcome,[2],inactive
same,outcome,[3],inactive
same,Potency,[9],inactive
CC(C)Cc1ccc([C@@H](C)C(=O)NS(C)(=O)=O)cc1,Potency,[5],inactive
same,Potency,[6],inactive
CC(C)=CCC/C(C)=C/CC/C(C)=C/CC/C(C)=C/CC1=C(C)C(=O)c2ccccc2C1=O,Potency,[1],8.49 µM (active)
same,outcome,[10],inactive
C[C@H](NCCc1ccc(O)cc1)[C@H](O)c1ccc(O)cc1,Potency,[1],inactive
CCC[C@@H]1C[C@@H](C(=O)N[C@@H]([C@H]2O[C@H](SC)[C@H](O)[C@@H](O)[C@H]2O)[C@H](C)Cl)N(C)C1,Potency,[5],inactive
same,Potency,[6],inactive
COC(=O)C(CN)c1c[nH]c2ccc(OC)cc12 (stereo unspecified),Potency,[1],inactive
CN(C)CCOc1ccc(/C(=C(/CCCl)c2ccccc2)c2ccccc2)cc1,Potency,[5],inactive
CCCCC[C@H](O)/C=C/[C@H]1[C@H](O)CC(=O)[C@@H]1CCCCCCC(=O)O,Potency,[5],0.0661 µM (active)
same,Potency,[6],20.9 µM (active)
C=C1CC[C@H](O)CC1=C/C=C1\CCC[C@]2(C)[C@@H]([C@H](C)/C=C/[C@H](C)C(C)C)CC[C@@H]12,Potency,[4],inactive
same,Potency,[1],16.9 µM (active)
same,Potency,[6],20.5 µM (active)
same,outcome,[10],inactive
N[C@@H](Cc1cc(I)c(Oc2ccc(O)c(I)c2)c(I)c1)C(=O)O,Potency,[5],inactive
same,Potency,[6],inactive
CC(=O)NCCCS(=O)(=O)O,Potency,[4],inactive
same,Potency,[1],inactive
same,Potency,[5],inactive
same,Potency,[6],inactive
Cn1c(O)c(N=NC(N)=S)c2ccccc21,Potency,[1],9.52 µM (active)
C=CC[N+]1([C@H]2C[C@H]3[C@@H]4CC[C@H]5C[C@H](O)[C@@H](N6CCOCC6)C[C@]5(C)[C@H]4CC[C@]3(C)[C@H]2OC(C)=O)CCCC1,Potency,[5],inactive
same,Potency,[6],inactive
Nc1nccs1,Potency,[4],inactive
same,Potency,[1],inactive
same,outcome,[7],inactive
Cc1cc(-c2ccc(N=Nc3c(S(=O)(=O)O)cc4cc(S(=O)(=O)O)cc(N)c4c3O)c(C)c2)ccc1N=Nc1c(S(=O)(=O)O)cc2cc(S(=O)(=O)O)cc(N)c2c1O,Potency,[1],15.1 µM (active)
Nc1ccc(N=Nc2ccccc2)c(N)n1,Potency,[4],17.4 µM (active)
same,Potency,[1],13.8 µM (active)
same,outcome,[7],inactive
CC(C)(C)c1ccc(CN2CCN(C(c3ccccc3)c3ccc(Cl)cc3)CC2)cc1 (stereo unspecified),Potency,[4],inactive
same,Potency,[1],inactive
same,Potency,[6],inactive
NC[C@H]1O[C@H](O[C@H]2[C@H](O)[C@@H](O[C@H]3O[C@H](CO)[C@@H](O)[C@H](N)[C@H]3O)[C@H](N)C[C@@H]2N)[C@H](N)C[C@@H]1O,Potency,[5],inactive
same,Potency,[6],inactive
CC[C@H]1OC(=O)[C@H](C)[C@@H](O[C@H]2C[C@@](C)(OC)[C@@H](O)[C@H](C)O2)[C@H](C)[C@@H](O[C@@H]2O[C@H](C)C[C@H](N(C)C)[C@H]2O)[C@](C)(O)C[C@@H](C)CN(C)[C@H](C)[C@@H](O)[C@]1(C)O,Potency,[4],inactive
same,Potency,[1],inactive
same,Potency,[5],inactive
same,Potency,[6],inactive
same,outcome,[7],inactive
Nc1nc(=O)n([C@@H]2CS[C@H](CO)O2)cc1F,Potency,[4],inactive
same,Potency,[1],inactive
same,outcome,[7],inactive
Oc1ccc(/C=C/c2cc(O)cc(O)c2)cc1,outcome,Papain (Carica papaya),inactive
same,Potency,[5],9.34 µM (active)
same,Potency,[6],18.8 µM (active) and 11.8 µM (active)
same,outcome,[8],inactive
same,outcome,[2],inactive
same,outcome,[3],inactive
same,outcome,[11],inactive
same,outcome,[12],inactive
same,outcome,[7],inactive
same,outcome,[10],inactive
CCOC(=O)[C@@H](N)CS,Potency,[1],10.7 µM (active)
COc1ccc2c(c1)N(C[C@H](C)CN(C)C)c1ccccc1S2,outcome,[8],inactive
same,outcome,[2],inactive
same,outcome,[3],inactive
same,Potency,[9],inactive
CNC(=O)[C@H](Cc1c[nH]c2ccccc12)NC(=O)[C@@H](CC(=O)NO)CC(C)C,Potency,[5],inactive
same,outcome,[7],inactive
same,Potency,[13],inactive
COc1cc(NCCCC(C)N)c2ncccc2c1 (stereo unspecified),outcome,[8],inactive
same,outcome,[2],inactive
same,outcome,[3],inactive
same,Potency,[9],inactive
same,outcome,[11],inactive
CC/C=C\C/C=C\C/C=C\CCCCCCCC(=O)O,outcome,[10],inactive
CC(=O)N[C@@H]([C@@H](O)[C@H](O)[C@H](O)CO)[C@@H](O)CC(=O)C(=O)O,outcome,[7],inactive
CCCCC/C=C\C/C=C\C/C=C\CCCCC(=O)O,"viability change, negative = cytotoxic",[10],-4.69% [at 5 µM]
